Bioassay records (PubChem BioAssay)
KB-V1 MDR tox – qHTS assay for MDR1-selective chemotherapeutics: Primary screen using the drug-selected MDR subline cells KB-V1; hit rate 3.4% among 400,000; KB-V1 MDR cells viability, CellTiter-Glo, 72 h; Potency, µM (highest dose often 46.1 µM), hits mostly cytotoxic; AID 1347076, 2019; further: potency means the concentration at half of the fitted maximal effect; on the % scale 0 is the no-effect control and ±100 the full control effect; nearly all actives have a fitted effect of over 60% in size
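Readout: CellTiter-Glo luminescence, 10 min after addition. Cells: KB-V1 MDR subline, 72 h at 37 degrees C with compound. Analysis: corrected, normalized data fitted to concentration-effect curves.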
KCNH2 3.1 inh – qHTS for Inhibitors of KCHN2 3.1: Mutant qHTS; Potassium voltage-gated channel subfamily H member 2, brain isoform KCNH2 3.1 (human); U2OS KCNH2 3.1, thallium flux FluxOr; hits give low values; activity change, % (tested at about 1.8 µM); hit rate 0.95% among 340,000; AID 720553, 2013;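 active means maximum activity change below -70%; inconclusive means maximum activity change from -70% to -50%; inactive means maximum activity change above -50%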;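 further: thallium influx rate constant from kinetic fluorescence after stimulation buffer; on the % scale 0 is the no-effect control and ±100 the full control effect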
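Virally transduced U2OS (3.1 isoform, 4 h infection in dark at RT) → overnight 37 C → FluxOr + Red40 in HBSS/HEPES, 45 min → stimulation buffer, 2 min kinetic read → rate constant vs DMSO controls.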
KB-3-1 cytotox – qHTS assay for MDR1-selective chemotherapeutics: Primary screen using the parental adenocarcinoma cell KB-3-1; Potency, µM (top dose mostly 46.1 µM), actives largely listed as cytotoxic; hit rate 1.4% among 400,000; KB-3-1 viability, CellTiter-Glo ATP luminescence, 72 h; further: potency means the concentration at half of the fitted maximal effect; on the % scale 0 is the no-effect control and ±100 the full control effect; nearly all actives have a fitted effect of over 60% in size
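72 h, 37 °C compound treatment of KB-3-1 parental cells; CellTiter-Glo added, 10 min, luminescence read. Data corrected against DMSO-only plates and normalized before curve fitting.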
MCF10A rerep – A quantitative high throughput screen for small molecules that induce DNA re-replication in MCF 10a normal breast cells. MCF 10A DNA re-replication, Hoechst nuclear intensity, 48 h. Potency, µM (top dose mostly 46.1 µM), for the others: top-dose activity, positive = re-replication, hits mostly activators. hit rate 2.9% among 350,000; further: potency means the concentration at half of the fitted maximal effect; % of control where 0% means no effect; nearly all actives have a fitted effect of over 50% in size
hERG WT inh – qHTS for Inhibitors of KCHN2 3.1: Wildtype qHTS; U2OS, BacMam KCNH2, thallium flux FluxOr; hits give low values; activity change, % at 1.84 µM; hit rate 0.37% among 340,000;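 active means maximum activity change below -70%; inconclusive means maximum activity change between -70% and -50%; inactive means maximum activity change above -50%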; further: on the % scale 0 is the no-effect control and ±100 the full control effect
Target sequence (Q12809 whole entry, looked up): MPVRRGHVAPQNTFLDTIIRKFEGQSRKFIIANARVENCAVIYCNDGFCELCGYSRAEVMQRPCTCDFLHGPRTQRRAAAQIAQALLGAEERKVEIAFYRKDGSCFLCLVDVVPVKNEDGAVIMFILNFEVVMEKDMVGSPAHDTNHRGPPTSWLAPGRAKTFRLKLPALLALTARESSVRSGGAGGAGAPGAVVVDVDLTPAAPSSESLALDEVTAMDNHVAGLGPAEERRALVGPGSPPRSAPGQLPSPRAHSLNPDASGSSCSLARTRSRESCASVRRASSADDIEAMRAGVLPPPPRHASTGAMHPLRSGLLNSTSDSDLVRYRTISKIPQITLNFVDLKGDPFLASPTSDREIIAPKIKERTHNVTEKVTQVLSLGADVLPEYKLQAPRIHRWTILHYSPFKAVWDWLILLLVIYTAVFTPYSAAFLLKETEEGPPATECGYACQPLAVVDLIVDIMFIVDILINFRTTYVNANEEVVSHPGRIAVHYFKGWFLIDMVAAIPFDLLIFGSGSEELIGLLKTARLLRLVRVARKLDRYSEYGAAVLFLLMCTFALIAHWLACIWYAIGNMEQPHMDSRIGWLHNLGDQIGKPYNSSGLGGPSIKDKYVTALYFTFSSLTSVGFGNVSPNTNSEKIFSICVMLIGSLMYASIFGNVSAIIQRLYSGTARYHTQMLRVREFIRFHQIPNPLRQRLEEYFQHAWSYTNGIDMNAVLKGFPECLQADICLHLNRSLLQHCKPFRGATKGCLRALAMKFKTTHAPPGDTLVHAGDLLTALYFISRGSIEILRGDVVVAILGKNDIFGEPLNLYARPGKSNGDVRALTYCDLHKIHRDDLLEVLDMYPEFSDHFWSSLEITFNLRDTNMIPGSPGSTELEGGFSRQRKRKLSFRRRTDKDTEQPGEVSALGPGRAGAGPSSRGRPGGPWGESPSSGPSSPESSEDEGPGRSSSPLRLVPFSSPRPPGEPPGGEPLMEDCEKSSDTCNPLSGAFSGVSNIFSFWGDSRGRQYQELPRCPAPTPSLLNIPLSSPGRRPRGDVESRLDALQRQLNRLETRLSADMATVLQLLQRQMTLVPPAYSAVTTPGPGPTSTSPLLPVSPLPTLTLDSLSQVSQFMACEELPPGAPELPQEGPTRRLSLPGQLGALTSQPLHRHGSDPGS
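U2OS cells were transduced with wild-type KCNH2 virus (2.03 x 10^8 / mL) for 4 h at room temperature, then cultured overnight at 37 C. Thallium flux was read with FluxOr dye. Rate constants were normalized to DMSO controls.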
SW480 rereplic – A quantitative high throughput screen for small molecules that induce DNA re-replication in SW480 colon adenocarcinoma cells; AID 624297, 2012; Potency, µM (doses to about 46.1 µM), inactives show top-dose re-replication activation, most hits filed as activators; SW480 DNA re-replication, Hoechst DNA content imaging, 48 h; hit rate 1.8% among 340,000; further: potency means the concentration at half of the fitted maximal effect; % of control where 0% means no effect; nearly all actives have a fitted effect of over 55% in size
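Image-based read-out: total Hoechst fluorescence of nuclei (405 nm excitation, 500-530 nm emission), with hits raising the fraction of high-intensity nuclei. SW480 colon cells incubated 48 hr with compounds at 37 C.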
Active calls of the source: *; i = inactive; ? = inconclusive; · = no result given; [ ] = remark or other dose. In the library only some 7.6% were active in any assay of this set; here they are far more common. Unless noted, the call rests on the fitted dose curve; in most records, active means well fitted curve in the direction sought with a large enough effect; inconclusive means small, poorly fitted or top-dose-only effect, or another doubt; inactive means no such curve, though single readings can be large; an effect the other way counts as inactive or inconclusive.

SMILES	KB-V1 MDR tox	KCNH2 3.1 inh	KB-3-1 cytotox	MCF10A rerep	hERG WT inh	SW480 rereplic
C/C(=N\NC(=O)c1ccc(CN(C)S(=O)(=O)c2ccc(C)cc2)cc1)c1ccc(OC(F)F)cc1	2.6µM*	-42	10µM*	?	-2	-16%
Cc1cccnc1NC(=S)Nc1ncccc1C	i	-12	?	0%	2	3%
O=C(NN1CCOCC1)c1cc(S(=O)(=O)Nc2cccc(C(F)(F)F)c2)ccc1Cl	i	5	i	13%	1	-14%
Cc1cc(C)c(OCC(=O)Nc2ccc(NC(=O)c3ccco3)cc2)c([N+](=O)[O-])c1	i	7	i	-9%	28	-6%
COc1ccc(Cn2c(C(=O)O)c(CNCc3cccs3)c3ccc(C)cc32)cc1	i	·	?	·	·	·
Cc1ccc(S(=O)(=O)CC(CN2CCOCC2)N2CCOCC2)cc1 (stereo not drawn)	i	3	i	1%	-3	-11%
Cc1cccc(OCC(=O)Nc2ccc(N3CCN(C(=O)c4ccco4)CC3)cc2)c1C	i	-2	i	7%	-13	-1%
CCN(CC(=O)Nc1ccccc1C(F)(F)F)C(=O)c1cc(-c2ccccc2)nn1-c1ccccc1	i	-3	i	10µM*	3	-10%
COc1cccc(C2C3=C(N=c4s/c(=C\c5ccc(O)cc5)c(=O)n42)c2ccccc2CC3)c1OC (stereo not drawn)	i	-7	i	-1%	-2	-10%
O=C(NCC(c1ccco1)N1CCCCC1)c1cccc(NS(=O)(=O)c2ccc(Br)cc2)c1 (stereo not drawn)	?	-20	i	18µM*	6	4%
COc1cccc(C(=O)N=c2sc3cc(S(C)(=O)=O)ccc3n2C)c1	i	4	i	1%	-8	6.5µM*
CC(=O)C1CCN(c2ncc(-c3ccc4c(c3)OCCCO4)s2)CC1	i	·	i	·	·	·
C(=Cc1cccnc1)c1ccncc1	i	15	i	0%	0	-2%
CN(Cc1cccc(F)c1)C(=O)c1ccc(S(=O)(=O)N2CCCCCC2)cc1	i	-21	i	2%	-3	6%
Cc1ccc(NC(=O)c2ccc(Cl)c(S(=O)(=O)N3CCCCCC3)c2)nc1	i	9	?	12%	-7	-27%
Nc1nc(-c2ccc3c(c2)CCO3)cs1	i	-3	i	-2%	18	-5%
Cc1c(Cl)cccc1-n1ncc(C(=O)NCCN2CCN(C)CC2)c1C1CCN(C(=O)OC(C)(C)C)CC1	i	·	i	·	·	·
OC(COC(c1ccccc1)c1ccccc1)CN1CCOCC1 (stereo not drawn)	i	-18	i	-5%	·	-39%
O=C(c1cc(-c2ccccc2)nc2ccccc12)N1CCc2ccccc2C1	18µM*	-11	?	14%	-1	-8%
C[n+]1ccccc1/C=C1\Sc2ccccc2N1CCO	i	-7	21µM*	16%	-10	-1%
CCC(C)n1ncn(-c2ccc(N3CCN(c4ccc(O)cc4)CC3)cc2)c1=O (stereo not drawn)	i	1	1.5µM*	?	23	-8%
Cc1onc(-c2ccccc2Cl)c1C(=O)N1CCN(c2ccccc2)CC1	21µM*	-11	i	-18%	17	19%
Cc1ccc(CNC(=O)C23CN(Cc4ccccc4)CC2C(c2cccc([N+](=O)[O-])c2)=NO3)cc1 (stereo not drawn)	i	-72*	i	0%	-7	?
COc1cc2c(cc1OC)/C(=C/c1ccc(N(C)C)cc1)C=C2	?	·	i	·	·	·
Fc1ccccc1NC(=S)Nc1ccc(Br)cc1	?	13	i	16%	4	-1%
SMILES	KB-V1 MDR tox	KCNH2 3.1 inh	KB-3-1 cytotox	MCF10A rerep	hERG WT inh	SW480 rereplic
CCOC(=O)C1CCCN(S(=O)(=O)c2cc(-c3cc(C)no3)ccc2C)C1 (stereo not drawn)	i	·	i	·	·	·
CC(C)(C)N(NC(=O)Nc1ccc(Cl)c(Cl)c1)C(=O)c1ccccc1	23µM*	-7	?	?	-5	-3%[9.22 µM]
Cc1cc2c(cc1[N+](=O)[O-])NC(CNC(C)C)CC2 (stereo not drawn)	?	12	i	9%	-2	-3%
Cc1cccn2c(=O)c3cc(C(=O)NC4CCCCC4)c(=N)n(Cc4ccc(F)cc4)c3nc12	i	-2	i	?	-3	1.3µM*
O=C(C1CC(=O)N(C2CCCC2)C1)N1CCC(Cc2ccccc2)CC1 (stereo not drawn)	13µM*	1	i	0%	3	5%
Cc1nn2c(NCCCN3CCOCC3)c3c(nc2c1-c1ccccc1)CCC3	?	5	i	25%	0	-5%
c1ccc(CSc2ncn[nH]2)nc1	i	-3	i	?	-8	-2%
CC(=O)NCCC(=O)Nc1nc(-c2c[nH]c3ccccc23)cs1	i	9	i	2%	2	-11%
CCOc1ccccc1C(C(=O)NC1CCCC1)N(C(=O)c1csnn1)C1CC1 (stereo not drawn)	i	-18	i	-12%	-19	-1%
O=C(COC(=O)c1ccc2c(c1)OCCO2)NCCc1ccc(F)cc1	?	6	i	0%	0	2%
Cc1ccc(S(=O)(=O)NCCC(=O)NC2CCCCCC2)cc1C	18µM*	-9	i	0%	-7	-2%
CCN1CCN(S(=O)(=O)c2ccc(Cl)c(C(=O)N(C)Cc3cccc(OC)c3)c2)CC1	i	-23	i	4%	4	-1%
CCC(=O)Nc1ccc(Nc2ccccc2)cc1	i	2	i	8%	-82*	-2%
Cc1ccc(OCC(=O)NC(=S)Nc2ccc(Br)cn2)cc1	i	3	i	0%	-4	-3%
Cc1cc(C)c2c(c1)/C(=N/NS(=O)(=O)c1ccc(Br)cc1)CCC2	?	-14	i	7.1µM*	0	3%
Cc1cccc(NC(=O)C(c2cccc([N+](=O)[O-])c2)N2CCCCC2)c1 (stereo not drawn)	15µM*	-13	i	6%	-6	28%
Cc1ccc(CNC(=S)NC2CCC(C(C)(C)C)CC2)cc1 (stereo not drawn)	i	-17	i	?	10	-5%
